12-hLO inh – inhibitors of human 12-lipoxygenase (ALOX12); P18054; purified 12-hLO, xylenol orange hydroperoxide absorbance; Potency, µM (titrated, usually from 57.1 µM), without a hit: top-dose activity change, negative = inhibition, actives largely listed as inhibitors; 150,000 compounds, 0.12% hits; AID 1452; active means well fitted curve in the direction sought with a large enough effect; inconclusive means small, poorly fitted or top-dose-only effect, or another doubt; inactive means no such curve, though single readings can be large; an effect the other way counts as inactive or inconclusive; further: potency means the concentration at half of the fitted maximal effect; nearly all actives have a fitted effect of over 55% in size
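Hydroperoxide formation by human 12-lipoxygenase from 40 uM arachidonic acid was followed colorimetrically via ferric-xylenol orange complex, using the 573/405 nm absorbance ratio. Enzyme concentration was 150 nM, with 30 min reaction at room temperature.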
IMPase Li cell – IMPase inhibition in cells with lithium potentiation; 210,000 compounds, 0.35% hits; CHO-M1 cells, IP1 TR-FRET (IP-One), carbachol + lithium; AID 1457; Potency, µM (top dose mostly 59.4 µM), for the others: top-dose activity, negative = IMPase inhibition, actives largely listed as inhibitors; active means well fitted curve in the direction sought with a large enough effect; inconclusive means small, poorly fitted or top-dose-only effect, or another doubt; inactive means no such curve, though single readings can be large; an effect the other way counts as inactive or inconclusive;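 further: IP1 builds up when IMPase is blocked and the TR-FRET signal falls; potency means the concentration at half of the fitted maximal effect; plate controls were basal vehicle for no effect and high inhibitor control for full effect; nearly all actives have a fitted effect of over 50% in size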
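Test compounds were applied to CHO-M1 cells previously cultured for 16–30 h at 2000 per well. A small lithium amount accompanied them; after 30 min at 37C, IP1 was quantified by TR-FRET.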
PNC assembly inh – blocks assembly of the perinucleolar compartment. PC3M PTB-GFP, PNC prevalence imaging, 16 h; active compounds read low. activity change (PNC), negative = inhibition, % at 10 µM. 140,000 compounds, 3.1% hits;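 active means readout at or below -70, meaning at least 70% loss of cells showing the perinucleolar compartment, a nuclear body marking cancer cells; inconclusive means readout between -30 and a set limit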;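 further: plate controls were DMSO wells for no effect and camptothecin positive control wells for full effect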
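Read-out is percentage of cells bearing a perinucleolar compartment, from automated 20x imaging of fixed, Hoechst-stained PC3M PTB-GFP cells. Cells were seeded 4 h, then exposed 16 h to compound (23 nl of library stock) in duplicate plates.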
IMPase inh – IMPase inhibition in cells; CHO-M1 cells, IP1 accumulation, HTRF TR-FRET ratio; 120,000 tested, under 10 active; AID 901; inhibition (IP1 accumulation), % at 46.1 µM; P97697; active means well fitted curve in the direction sought with a large enough effect in the signal ratio, not every such curve was filed as active; inconclusive means small, poorly fitted or top-dose-only effect, or a change in a side signal; inactive means no such curve, though single readings can be large or run the other way; the % refers to the signal ratio;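 further: cells stimulated with carbachol in lithium chloride buffer; plate controls were DMSO basal wells for no effect and reference inhibitor wells for full effect; higher means more IMPase inhibition seen as more IP1 and lower FRET ratio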
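Measured: the HTRF emission ratio (665/620 nm) plus the 620 nm donor channel, each fitted to the Hill equation to give AC50. Cells were CHO-M1 given compounds up to 46 uM and a 30 min carbachol stimulation at 37C.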
ALDH1A1 block – ALDH1A1 (human) enzyme inhibition; P00352; Purified ALDH1A1, NADH fluorescence, propionaldehyde substrate; Potency, µM (top dose mostly 75.3 µM), for the others: at the highest dose activity, negative = inhibition, actives largely listed as inhibitors; 220,000 compounds, 7.3% hits; AID 1030;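 further: potency means the concentration at half of the fitted maximal effect; plate controls were no enzyme wells and a reference inhibitor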
Target sequence (P00352 whole entry, looked up): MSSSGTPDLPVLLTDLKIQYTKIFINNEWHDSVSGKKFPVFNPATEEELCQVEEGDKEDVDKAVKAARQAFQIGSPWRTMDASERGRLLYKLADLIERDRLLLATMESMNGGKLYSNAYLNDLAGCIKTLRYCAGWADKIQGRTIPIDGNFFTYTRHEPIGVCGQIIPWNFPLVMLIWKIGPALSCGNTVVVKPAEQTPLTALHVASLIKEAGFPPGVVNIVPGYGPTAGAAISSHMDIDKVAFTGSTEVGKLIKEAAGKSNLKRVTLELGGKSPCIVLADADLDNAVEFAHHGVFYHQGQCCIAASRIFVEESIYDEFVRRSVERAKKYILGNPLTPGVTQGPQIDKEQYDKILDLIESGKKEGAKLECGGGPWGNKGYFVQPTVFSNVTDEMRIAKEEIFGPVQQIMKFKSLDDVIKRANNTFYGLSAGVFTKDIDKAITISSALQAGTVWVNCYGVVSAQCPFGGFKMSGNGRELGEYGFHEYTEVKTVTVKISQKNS
HPGD block – HPGD (human) dehydrogenase inhibition. P15428. purified HPGD, NADH fluorescence kinetic, PGE2 substrate. Potency, µM, for inactives: at the top dose activity change, negative = inhibition, most hits filed as inhibitors. 150,000 compounds, 4.3% hits. AID 894; further: potency means the concentration at half of the fitted maximal effect
Target sequence (P15428 whole entry, looked up): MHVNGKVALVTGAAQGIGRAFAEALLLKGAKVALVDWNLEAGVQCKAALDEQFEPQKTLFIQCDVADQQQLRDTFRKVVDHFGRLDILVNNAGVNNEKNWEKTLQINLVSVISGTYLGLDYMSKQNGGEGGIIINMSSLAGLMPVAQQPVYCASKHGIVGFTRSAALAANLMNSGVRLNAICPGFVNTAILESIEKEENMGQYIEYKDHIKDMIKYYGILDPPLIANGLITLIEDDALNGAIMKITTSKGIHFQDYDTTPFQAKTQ
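20 nM HPGD preincubated 15 min at room temperature with compound in 50 mM Tris-HCl pH 8, 0.01% Tween 20. Started with 1 mM NAD+ and 30 uM prostaglandin E2; NADH fluorescence (360/450 nm) read 5 times over 30-s intervals, last minus first.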
* marks the source's active call; other numbers are inactive results; ? = inconclusive; . = not tested or not shown; ! = not confirmed by another sample; [ ] = another dose, or the depositor's remark. Shown are actives, neighbours in structure and some others; about 11% of the full set was active somewhere. Unless noted, the call rests on the fitted dose curve; in most records, active means well fitted inhibition curve with a large enough effect (not every such curve was filed as active); inconclusive means small, poorly fitted or top-dose-only effect, or another doubt; inactive means no such curve, though single readings can be large or run the other way. Unless noted, on the % scale 0 is the no-effect control and ±100 the full control effect.

SMILES	12-hLO inh	IMPase Li cell	PNC assembly inh	IMPase inh	ALDH1A1 block	HPGD block
O=c1oc2ccccc2c(N2CCCCC2)c1CN1CCCCC1	4%	11%	22	7	14µM*	-20%
c1ccc2sc(Cc3nnc4n3CCCCC4)nc2c1	3%	10%[38.3 µM]	-82*	-4	11%	-21%
CC(CCC(=O)O)C1CCC2C3CC[C@H]4CC(O)CC[C@@]4(C)C3CC(O)[C@]12C (stereo partly drawn)	-1%	16%	.	.	-3%	0%
CC(C)C(=O)N[C@@H]1CCCN1C(=O)/C=C\c1ccccc1	.	.	.	.	-1%[13.5 µM]	.
O=C(Nc1cccc(C(F)(F)F)c1)c1ccc2nc(N3C(=O)CCC3=O)sc2c1	-7%	23%[38.3 µM]	112	7	?	?
CCOC(=O)Nc1cc(C)ccc1OC	0%	19%[38.3 µM]	-8	-2	7%	-9%
O=C(O)CCCC(=O)Nc1ccc(C(=O)N2CCCCC2)cc1	-3%	-10%[38.3 µM]	-16	13	9%	2.2µM*
COC(=O)C1(C)C=C(Nc2ccc(OC)cc2)C(=O)N1c1ccc(OC)cc1 (stereo not drawn)	.	7%	.	.	?	-16%
O=C(/C=C(\O)c1ccccc1)c1ccccc1O	6%	5%	.	.	2%	20µM*
Cc1ccc(OCCn2cc(Br)c(=O)[nH]c2=O)cc1	-2%	-26%[38.3 µM]	1	9	20µM*	-1%
Nc1ccc(C(=O)Nc2ccco2)cc1	-1%	4%	-100*	3	1%	-9%
COc1ccc(NC2=C(c3ccc(OC)cc3)C(=O)c3ccccc32)cc1	-1%	7%	?	.	14%	-8%
Cc1sc2nc(CN3CCOCC3)[nH]c(=S)c2c1C	.	-11%	.	.	-16%	.
COc1ccccc1N1CCN(C(c2ccc(N(C)C)cc2)c2nnnn2CCc2ccccc2)CC1 (stereo not drawn)	-2%	8%	6	8	22µM*	-22%
O=C(Nc1nccs1)c1csc2c1CCCC2	-6%	-10%	0	.	?	25µM*
Cc1c(-n2c(O)c(C3=c4ccccc4=NC3=O)sc2=S)c(=O)n(-c2ccccc2)n1C	.	21%	.	.	7.9µM*	.
Cc1ccc(NC(=O)c2sccc2SCc2cccc(C(F)(F)F)c2)cc1	-9%	24%[38.3 µM]	54	8	-4%	-26%
COc1ccc2c(c1)CN([C@H](C)[C@@H]1CC[C@@H]3[C@H]4CC[C@H]5C[C@@H](O)CC[C@@]5(C)[C@H]4CC[C@]31C)CO2	1%[11.4 µM]	13%	.	.	?	-4%
Cc1ccc(CNC(=O)CCCn2c(=O)c3ccccc3n(CC(=O)Nc3ccc(C)c(C)c3)c2=O)cc1	.	.	.	-5	.	.
Cc1noc(C)c1C(=O)N1CCC[C@@]2(CCN(Cc3nccs3)C2)C1	-3%	12%	.	.	1%	-3%
CCOc1ccc(C(=O)Nc2cc(-c3nc4ccccc4o3)ccc2C)cc1Cl	.	.	.	3	.	.
S=C(c1ccc(N2CCOCC2)cc1)N1CCOCC1	-1%	4%[38.3 µM]	-3	-5	2.2µM*	7.9µM*
CC1(C)Cc2nc3sc4c(N(CCO)CCO)ncnc4c3cc2CO1	3%	15%[38.3 µM]	20	-2	?	?
O=C(CCCOc1ccc(Cl)cc1)NCC1CCCO1 (stereo not drawn)	3%	-2%[38.3 µM]	-25	-2	?	14µM*
CSc1nsc(/C=C/Nc2ccc(O)cc2C)c1C#N	.	-4%	.	.	25µM*	.
SMILES	12-hLO inh	IMPase Li cell	PNC assembly inh	IMPase inh	ALDH1A1 block	HPGD block
CC(=O)Nc1ccc(S(=O)(=O)Oc2ccc(/C=C3\SC(N)=NC3=O)cc2)cc1	.	-1%	.	.	-7%	.
COS(C)(=O)=O	8%	3%	.	.	13%	-11%
CC(=O)Nc1ccc(-c2csc(NCc3ccco3)n2)cc1	-10%	4%	18	0	?	?
COc1cccc(-n2c(N)c(-c3nc4ccccc4[nH]3)sc2=S)c1	.	2%	.	.	28µM*	.
CSc1ccccc1C(=O)Nc1nccs1	1%	-8%[38.3 µM]	-25	-4	?	16µM*
C/C1=C2N=C(/C=C3N=C(/C(C)=C4\[N-]C(C)(C5N=C1C(C)(CCC(=O)NCC(C)OP(=O)([O-])O[C@H]1C(O)C(n6cnc7cc(C)c(C)cc76)O[C@@H]1CO)C5CC(N)=O)C(C)(CC(N)=O)C4CCC(N)=O)C(C)(CC(N)=O)C\3CCC(N)=O)C(C)(C)C/2CCC(N)=O.[CH2-]C1OC(n2cnc3c(N)ncnc32)C(O)C1O.[Co] (stereo partly drawn)	-4%	1%	.	.	-7%	-12%
O=c1c2c3c(sc2ncn1/N=C/c1ccco1)CCCC3	6%	25%[38.3 µM]	22	2	?	-4%
O=C(CC(Nc1ccccc1Cl)C(=O)OCC(=O)c1cccs1)c1ccccc1 (stereo not drawn)	-11%	8%[38.3 µM]	-13	12	25µM*	-20%
CC(NC(=O)Cc1ccc(-c2ccccc2)cc1)c1ccccc1 (stereo not drawn)	-1%	16%[38.3 µM]	3	7	11µM*	14µM*
COc1ccc(NC(=O)N/C=C/c2ccc(Cl)cc2)cc1	.	12%	.	.	?	.
Cc1cccc(NC(=S)NNc2ncc(C(F)(F)F)cc2Cl)c1	-16%	2%	40	.	28µM*	-18%
CNC(=O)c1ccc(OCc2ccccc2)c(OC)c1	3%	11%[38.3 µM]	-107*	5	7%	-5%
Cc1ccc(C(=O)N/N=C/c2ccc(N3CCOCC3)cc2)c(C)c1	.	6%	.	.	-14%	.
O=C(c1ccco1)n1nc(-c2ccccc2)nc1SCc1ccccc1	4%	23%[38.3 µM]	-10	1	1%	18µM*
Cc1sc2nc(SCC(=O)N(C)C)[nH]c(=O)c2c1C	0%	13%[38.3 µM]	41	8	-2%	-29%
CCN1C(=O)[C@H]2[C@H]3[C@H](O)[C@H](O)C/C(=N/O[C@@H](C)CN4CCCCc5nc(C)c(C)cc54)[C@@H]3CC[C@@H]2C1=O	.	.	.	.	-1%[13.5 µM]	.
O=C(Cc1cccs1)N/N=C/c1ccco1	2%	-2%	-9	2	-3%	-12%
O=C(Nc1cccc(F)c1)N1CCC2(CC1)CCN(C(=O)c1cc(C(F)(F)F)cc(C(F)(F)F)c1)CC2	-2%	4%	.	.	9%	-10%
CC(/C=C/c1ccco1)=N\NC(=O)CNc1ccc2ccccc2c1	.	25%	.	.	7.9µM*	.
COC(=O)c1c(C)oc2c1cc(NS(=O)(=O)c1c(C)cc(C)cc1C)c1ccccc12	.	.	.	-1	.	.
Cc1cc(OCC(C)C)ccc1/C(O)=C1/C(=O)C(=O)N(Cc2cccnc2)C1c1ccncc1 (stereo not drawn)	5%	4.5µM*	43	?	?	-24%
CCOC(=O)N1CCN(C(=O)CCCn2nc(C)c3sc4ccccc4c3c2=O)CC1	1%	15%[38.3 µM]	29	-4	?	-28%
COc1ccc(Cl)cc1C(=O)CSc1nnnn1C1CCCC1	-10%	.	-26	4	2µM*	.

From PubChem BioAssay
